Compound activity: PubChem, National Center for Advancing Translational Sciences (NCATS)
Sampled rows, rich in hits. Any-hit rate of the full collection: about 0.92%.
TDP1 inh – TDP1 (human) enzyme inhibition | recombinant TDP1, AlphaScreen DNA substrate cleavage | Potency, µM (titrated, usually from 130 µM), for the others: at the top dose activity change, negative = inhibition, actives largely listed as inhibitors | actives 0.28% (n = 350,000) | AID 485290; also: % is scaled to controls: 0 for no effect and ±100 for the full control effect; nearly all actives have a fitted effect of over 40% in size
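E. coli-derived human Tdp1, 1 nM final. Cpd preinc 15 min RT; substrate 15 nM final, 5 min RT; AS bead mix 10 ug/ml final, 10 min RT. Signal loss = tyrosine-FITC cleavage. No-enzyme wells = max signal.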
FEN1 inh-1 – blocks human flap endonuclease 1; Recombinant FEN1 flap cleavage, fluorescence, 15 min; Potency, µM (highest dose often 114 µM), without a hit: at the highest dose activity change, negative = inhibition, actives largely listed as inhibitors; actives 0.35% (n = 390,000); AID 588795; also: % is scaled to controls: 0 for no effect and ±100 for the full control effect; nearly all actives have a fitted effect of over 65% in size
Target sequence (P39748 whole entry, looked up): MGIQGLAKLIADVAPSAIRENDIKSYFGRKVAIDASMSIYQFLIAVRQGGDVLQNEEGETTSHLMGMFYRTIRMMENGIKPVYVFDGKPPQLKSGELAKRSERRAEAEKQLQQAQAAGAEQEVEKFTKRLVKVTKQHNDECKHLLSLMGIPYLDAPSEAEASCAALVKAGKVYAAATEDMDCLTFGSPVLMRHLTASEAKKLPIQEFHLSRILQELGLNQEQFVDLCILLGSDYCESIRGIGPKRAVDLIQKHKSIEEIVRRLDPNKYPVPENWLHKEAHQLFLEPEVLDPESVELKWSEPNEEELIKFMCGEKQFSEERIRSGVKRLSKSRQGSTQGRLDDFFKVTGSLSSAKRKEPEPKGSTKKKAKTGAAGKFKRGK
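Reaction started by adding substrate (50 nM final) to 10 nM enzyme after 15 min room-temperature compound preincubation. Reads at 0 and 15 min, with data normalized and fitted to a four-parameter Hill equation.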
APE1 inh – APE1 (human) endonuclease inhibition. P27695. recombinant APE1, TAMRA/BHQ-2 abasic DNA cleavage fluorescence. Potency, µM (titrated, usually from 65.8 µM), for inactives: top-dose activity change, negative = inhibition, hits mostly inhibitors. actives 0.35% (n = 350,000);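 also: plate controls were vehicle for no effect and reference inhibitor for full effect; nearly all actives have a fitted effect of over 55% in size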
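Compound pre-exposure to 0.75 nM APE1, 15 min at ambient temperature. Reaction initiated with 50 nM TAMRA/BHQ-2 THF substrate, read immediately in kinetic mode, 525 nm excitation, 598 nm emission.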
BLM helicase inh – blocks DNA unwinding by human BLM helicase. recombinant BLM DNA unwinding, fluorescence dequenching. AID 2528. actives 0.2% (n = 350,000). Potency, µM (titrated, usually from 56.1 µM), without a hit: at the highest dose activity change, negative = inhibition, actives largely listed as inhibitors;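 also: plate controls were vehicle for no effect and no enzyme for full effect; nearly all actives have a fitted effect of over 35% in size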
RECQ1 helicase – inhibitors of human RECQ1 DNA helicase; actives 0.54% (n = 240,000); RECQ1 DNA unwinding, red fluorescence kinetic read; P46063; AID 2549; Potency, µM (doses to about 57.3 µM), without a hit: top-dose activity, negative = inhibition, usual class: inhibitors;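 also: plate controls were vehicle for no effect and no enzyme for full effect; nearly all actives have a fitted effect of over 30% in size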
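RECQ1T1 50 nM; forked duplex (20 bp + 30-nt ss tails) 200 nM, ATP 2 mM final; pH 8.0, 2 mM MgCl2, 2.5 ug/ml poly(dI-dC); 15 min compound preincubation; discontinuous kinetic read over 2 h at RT.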
FEN1 inh-2 – FEN1 inhibition, cherry-pick retest | FEN1 flap cleavage, TAMRA/BHQ2 fluorogenic DNA substrate | Potency, µM, actives largely listed as inhibitors | actives 79% (n = 880) | shares compounds with FEN1 inh-1; also: nearly all actives have a fitted effect of over 60% in size
The depositor's hits bear a star; i = inactive; ? = inconclusive; nt = no result given; [ ] = remark or other dose. Calls follow the shape of the dose curve; as a rule, active = well fitted curve in the direction sought with a large enough effect; inconclusive = small, poorly fitted or top-dose-only effect, or another doubt; inactive = no such curve, though single readings can be large; an effect the other way counts as inactive or inconclusive. Potency is read from the fitted curve at half-maximal effect.

SMILES	TDP1 inh	FEN1 inh-1	APE1 inh	BLM helicase inh	RECQ1 helicase	FEN1 inh-2
N#Cc1c[nH]n2c(NC3CCCCC3)c(-c3ccccc3F)nc12	14%	-3%	nt	-2%	nt	nt
CCN(CC)CCCNc1nc(-c2ccccc2)nc2ccccc12	2%	-24%	6%	91%	0%	nt
CN(C)S(=O)(=O)c1cccc(NC(=O)COC(=O)c2ccc([N+](=O)[O-])o2)c1	4%	50µM*	-3%	3%	-6%	19*
C/C(=N/NC(=O)c1cc2ccccc2cc1O)C1C(=O)c2ccccc2C1=O	-8%	50µM*	?	28µM*	?	60*
c1ccc(Nc2ccccc2)cc1	-15%	-14%	36%	nt	-17%	nt
COc1ccc(CCNC(=O)Cn2cc(C(=O)c3ccccc3)c(=O)c3ccc(C)nc32)cc1OC	nt	5%	nt	-3%	nt	nt
O=C(O)C1Nc2c(C(=O)N3CCOCC3)cccc2C2C=CCC12 (configuration not stated)	nt	?	?	-2%	-17%	nt
O=C(COC(=O)c1ccc([N+](=O)[O-])o1)NCc1ccc2c(c1)OCO2	-12%	18µM*	-12%	nt	nt	7.6*
COCCNc1nc(-c2ccccc2)nc2ccccc12	3%	-5%	-3%	-7%	-1%	nt
NC[C@H]1O[C@H](O[C@H]2[C@H](O)[C@@H](O[C@H]3O[C@H](CO)[C@@H](O)[C@H](N)[C@H]3O)[C@H](N)C[C@@H]2N)[C@H](O)[C@@H](O)[C@@H]1O	nt	nt	-2%[21 µM]	nt	nt	nt
CN1CCCC1CCNc1ncnc2ccc(-c3ccc4c(c3)OCO4)cc12 (configuration not stated)	nt	nt	nt	nt	nt	48*
CCOc1cc(/C=C2\C(=O)N(CCC#N)N=C2C)ccc1OCC(N)=O	5%	-5%	0%	1%	-28%	?
C/C(=N\NC(=O)c1ccc(OC2OCCOC2Oc2ccc(C(=O)N/N=C(\C)c3ccncc3)cc2)cc1)c1ccncc1 (configuration not stated)	-1%	-33%	2%	-14%	-4%	67*
NC(=O)C1CCN(c2nc(-c3ccc4c(c3)OCO4)cs2)CC1	nt	nt	-15%	nt	nt	nt
CCOC(=O)c1c(C)[nH]c(C)c1C(=O)COC(=O)c1ccc([N+](=O)[O-])s1	6%[56.1 µM]	?	-21%	nt	nt	27*
CC1CCCC(NC(=O)COC(=O)c2ccc([N+](=O)[O-])s2)C1C (configuration not stated)	0%	-24%	?	nt	nt	6*
CSc1nc2[nH]c(=O)n(O)c(=O)c2n1Cc1ccccc1	nt	-105%	nt	nt	nt	0.021*
O=C(O)CCC(=O)N1CCc2cc(S(=O)(=O)NCc3ccc(F)cc3)ccc21	1%	15%	nt	-3%	nt	nt
Cc1cc(C(F)(F)F)nn1CC(=O)NNC(=S)Nc1ccc(Cl)cc1	12%	0%	-5%	0%	-2%	nt
CC1(C)S[C@@H]2[C@H](NC(=O)C(C(=O)O)c3ccsc3)C(=O)N2[C@H]1C(=O)O (some centres not stated)	nt	nt	0%[21 µM]	nt	nt	nt
COc1cc2nc(NCCCN3CCN(C)CC3)n3nc(-c4ccccc4)nc3c2cc1OC	nt	20µM*	10%	-4%	5%	12*
Cc1ccc(NC(=O)CN(C)S(=O)(=O)c2cnc[nH]2)c(C)c1	5%	15%	56%	-1%	nt	nt
Cc1c(NC(=O)C(C)OC(=O)c2ccc([N+](=O)[O-])s2)c(=O)n(-c2ccccc2)n1C (configuration not stated)	6%	-2%	?	-8%	-8%	6*
COc1ccc(CNc2ncnc3c2[nH]c2cc(OC)c(OC)cc23)cc1	nt	35µM*	-7%	?	-29%	30*
Oc1ccc(/C=N/N=C(c2ccccc2)c2ccccc2)c(O)c1O	2%	?	?	?	-17%	48*
COc1cc(/C=C2\SC(=S)N(Nc3ccccc3)C2=O)ccc1O	0%	?	6%	-28%	-2%	85*
CCN(CC)CCCNc1nc2cc(OC)c(OC)cc2c2nc(-c3ccccc3)nn12	2%	13µM*	?	16%	?	6.7*
O=S1(=O)N=C(OCc2ccccc2)c2ccccc21	1%	nt	nt	nt	nt	nt
COc1ccc(-c2no[n+]([O-])c2C#N)cc1	nt	nt	1%	nt	nt	nt
